From PMC7862700, “An all-to-all approach to the identification of sequence-specific readers for epigenetic DNA modifications on cytosine”

Legend:
Assay in all cases: DAPPL (digital affinity profiling via proximity ligation, sequencing); 10 mM Tris-HCl pH 7.5, 50 mM NaCl, 1 mM DTT, 4% glycerol, room temperature, 30 min; GST-TFs on glutathione beads, 16-mer random dsDNA library, 0.1% formaldehyde crosslink after washing; high values mean tight binding
Settings in all cases: protein: recombinant; tags: N-terminal GST; dsDNA, one strand shown
FEV = molecular target: T1, FEV (Homo sapiens, UniProt Q99581 1-238)
T1 sequence: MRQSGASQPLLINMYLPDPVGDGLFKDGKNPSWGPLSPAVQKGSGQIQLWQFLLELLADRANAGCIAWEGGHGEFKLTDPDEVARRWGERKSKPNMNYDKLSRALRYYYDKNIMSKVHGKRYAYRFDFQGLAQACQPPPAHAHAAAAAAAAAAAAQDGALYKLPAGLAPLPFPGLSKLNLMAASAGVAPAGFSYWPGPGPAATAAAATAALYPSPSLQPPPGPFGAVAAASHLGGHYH
Procedure, shortened: (§1)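 After expression in yeast as GST fusions, human transcription factors were bound to glutathione beads, DNA-barcoded and mixed with a tag-only sample. The pools were incubated with 200 nmole of a 16-mer random double-stranded DNA library in Tris/NaCl/DTT/glycerol buffer (30 min, room temperature), washed and crosslinked with 0.1% formaldehyde. Proximity ligation with BsaI/T4 ligase ran for 1 h at 37 °C, before PCR amplification and sequencing on an Illumina NextSeq500. Binding signal is a hexamer's read frequency for a factor divided by its frequency for the tag-only sample.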

ETV5 = ETV5 (Homo sapiens, UniProt P41161 1-510)
Procedure, shortened: as §1

SPIC = molecular target: T2, SPIC (Homo sapiens, UniProt Q8N5J4 1-248)
T2 sequence: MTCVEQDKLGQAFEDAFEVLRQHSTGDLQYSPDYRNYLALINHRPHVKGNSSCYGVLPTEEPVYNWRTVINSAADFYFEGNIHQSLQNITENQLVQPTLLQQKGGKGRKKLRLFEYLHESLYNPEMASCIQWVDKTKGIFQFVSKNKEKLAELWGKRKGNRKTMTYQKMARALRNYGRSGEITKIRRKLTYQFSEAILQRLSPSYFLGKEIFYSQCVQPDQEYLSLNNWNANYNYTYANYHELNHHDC
Procedure, shortened: as §1

ELF4 = ELF4 (Homo sapiens, UniProt Q99607 1-663)
Procedure, shortened: as §1

ELK4 = molecular target: T3, ELK4 (Homo sapiens, UniProt P28324-2 1-405)
T3 sequence: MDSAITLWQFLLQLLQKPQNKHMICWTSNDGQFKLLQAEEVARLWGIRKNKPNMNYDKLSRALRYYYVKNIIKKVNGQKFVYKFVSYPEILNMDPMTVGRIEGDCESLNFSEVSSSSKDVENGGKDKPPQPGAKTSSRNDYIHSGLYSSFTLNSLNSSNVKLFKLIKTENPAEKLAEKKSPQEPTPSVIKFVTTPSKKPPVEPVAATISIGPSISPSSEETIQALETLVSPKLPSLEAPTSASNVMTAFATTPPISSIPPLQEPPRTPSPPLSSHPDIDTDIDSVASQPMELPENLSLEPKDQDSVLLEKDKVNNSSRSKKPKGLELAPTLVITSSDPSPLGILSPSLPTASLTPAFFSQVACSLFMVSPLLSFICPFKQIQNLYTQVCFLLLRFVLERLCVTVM
Procedure, shortened: as §1

ETV2 = molecular target: T4, ETV2 (Homo sapiens, UniProt O00321 1-342)
T4 sequence: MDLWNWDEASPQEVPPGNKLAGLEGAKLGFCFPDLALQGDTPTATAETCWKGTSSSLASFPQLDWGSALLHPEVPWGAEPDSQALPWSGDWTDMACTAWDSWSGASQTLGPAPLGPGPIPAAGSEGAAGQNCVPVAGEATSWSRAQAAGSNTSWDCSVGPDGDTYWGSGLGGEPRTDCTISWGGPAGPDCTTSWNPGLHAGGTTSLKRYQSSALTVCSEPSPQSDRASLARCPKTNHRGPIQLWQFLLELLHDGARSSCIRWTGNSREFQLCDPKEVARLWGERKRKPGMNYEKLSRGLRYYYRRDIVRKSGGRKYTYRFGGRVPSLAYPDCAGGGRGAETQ
Procedure, shortened: as §1

ELF3 = molecular target: T5, ELF3 (Homo sapiens, UniProt P78545 1-371)
T5 sequence: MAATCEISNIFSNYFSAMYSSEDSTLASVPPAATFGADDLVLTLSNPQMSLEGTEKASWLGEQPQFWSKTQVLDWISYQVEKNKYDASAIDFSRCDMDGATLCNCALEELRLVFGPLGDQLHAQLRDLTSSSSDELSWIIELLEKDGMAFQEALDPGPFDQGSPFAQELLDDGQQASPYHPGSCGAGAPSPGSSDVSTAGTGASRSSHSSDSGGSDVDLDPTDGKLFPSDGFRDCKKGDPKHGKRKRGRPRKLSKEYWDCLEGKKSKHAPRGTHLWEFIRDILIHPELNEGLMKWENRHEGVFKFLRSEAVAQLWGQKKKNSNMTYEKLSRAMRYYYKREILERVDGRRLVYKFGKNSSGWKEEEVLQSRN
Procedure, shortened: as §1

ETV1 = ETV1 (Homo sapiens, UniProt P50549 1-477)
Procedure, shortened: as §1

ERF = molecular target: T6, ERF (Homo sapiens, UniProt P50548 1-548)
T6 sequence: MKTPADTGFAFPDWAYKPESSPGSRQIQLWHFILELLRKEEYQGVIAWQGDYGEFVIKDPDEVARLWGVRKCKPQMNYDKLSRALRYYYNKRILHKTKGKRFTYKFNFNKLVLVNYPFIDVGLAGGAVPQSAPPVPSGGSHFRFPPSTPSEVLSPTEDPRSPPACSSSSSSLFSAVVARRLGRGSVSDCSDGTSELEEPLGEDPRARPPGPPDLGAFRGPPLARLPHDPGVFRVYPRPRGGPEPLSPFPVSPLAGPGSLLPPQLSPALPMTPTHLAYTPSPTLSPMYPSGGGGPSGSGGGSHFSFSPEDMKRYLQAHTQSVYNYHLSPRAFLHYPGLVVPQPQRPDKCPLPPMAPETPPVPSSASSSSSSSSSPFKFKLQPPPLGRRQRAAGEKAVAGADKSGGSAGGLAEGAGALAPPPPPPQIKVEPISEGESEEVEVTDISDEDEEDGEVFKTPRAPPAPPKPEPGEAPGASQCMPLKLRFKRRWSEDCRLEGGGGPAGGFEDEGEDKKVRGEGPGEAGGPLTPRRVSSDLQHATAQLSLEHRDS
Procedure, shortened: as §1

ETV3L = molecular target: T7, ETV3L (Homo sapiens, UniProt Q6ZN32 1-361)
T7 sequence: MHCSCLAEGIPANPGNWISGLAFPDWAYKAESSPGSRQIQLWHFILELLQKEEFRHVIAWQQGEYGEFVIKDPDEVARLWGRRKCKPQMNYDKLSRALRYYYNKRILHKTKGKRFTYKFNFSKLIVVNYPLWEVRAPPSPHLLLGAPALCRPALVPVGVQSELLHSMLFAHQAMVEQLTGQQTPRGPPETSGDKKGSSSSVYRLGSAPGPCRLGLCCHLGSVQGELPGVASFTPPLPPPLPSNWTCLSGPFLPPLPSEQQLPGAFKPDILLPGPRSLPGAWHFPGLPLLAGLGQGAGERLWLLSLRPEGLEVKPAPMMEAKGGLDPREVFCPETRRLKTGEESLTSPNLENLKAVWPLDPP
Procedure, shortened: as §1

ETS2 = molecular target: T8, ETS2 (Homo sapiens, UniProt P15036 1-469)
T8 sequence: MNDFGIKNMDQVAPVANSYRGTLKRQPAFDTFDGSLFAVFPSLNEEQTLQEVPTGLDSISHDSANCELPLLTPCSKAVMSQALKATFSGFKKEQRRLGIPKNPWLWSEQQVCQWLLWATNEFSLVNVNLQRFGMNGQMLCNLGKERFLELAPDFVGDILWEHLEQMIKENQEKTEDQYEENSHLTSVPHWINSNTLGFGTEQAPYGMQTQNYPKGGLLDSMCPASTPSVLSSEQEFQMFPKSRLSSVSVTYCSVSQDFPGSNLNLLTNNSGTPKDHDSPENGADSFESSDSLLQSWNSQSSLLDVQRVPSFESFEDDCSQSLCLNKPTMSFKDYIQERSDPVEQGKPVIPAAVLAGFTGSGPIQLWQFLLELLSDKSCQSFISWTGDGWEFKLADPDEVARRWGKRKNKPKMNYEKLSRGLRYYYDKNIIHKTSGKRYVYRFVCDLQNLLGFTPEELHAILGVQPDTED
Procedure, shortened: as §1

SPDEF = molecular target: T9, SPDEF (Homo sapiens, UniProt O95238 1-335)
T9 sequence: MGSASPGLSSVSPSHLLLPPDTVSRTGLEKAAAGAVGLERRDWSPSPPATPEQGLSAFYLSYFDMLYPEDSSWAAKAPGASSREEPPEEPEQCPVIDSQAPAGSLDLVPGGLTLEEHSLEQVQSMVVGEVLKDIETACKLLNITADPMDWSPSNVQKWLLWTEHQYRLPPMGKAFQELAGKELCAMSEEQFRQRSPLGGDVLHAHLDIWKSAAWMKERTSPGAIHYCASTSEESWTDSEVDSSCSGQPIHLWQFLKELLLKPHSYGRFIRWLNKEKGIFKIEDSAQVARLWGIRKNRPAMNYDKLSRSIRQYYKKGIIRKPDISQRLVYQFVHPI
Procedure, shortened: as §1

ETV7 = molecular target: T10, ETV7 (Homo sapiens, UniProt Q9Y603 1-341)
T10 sequence: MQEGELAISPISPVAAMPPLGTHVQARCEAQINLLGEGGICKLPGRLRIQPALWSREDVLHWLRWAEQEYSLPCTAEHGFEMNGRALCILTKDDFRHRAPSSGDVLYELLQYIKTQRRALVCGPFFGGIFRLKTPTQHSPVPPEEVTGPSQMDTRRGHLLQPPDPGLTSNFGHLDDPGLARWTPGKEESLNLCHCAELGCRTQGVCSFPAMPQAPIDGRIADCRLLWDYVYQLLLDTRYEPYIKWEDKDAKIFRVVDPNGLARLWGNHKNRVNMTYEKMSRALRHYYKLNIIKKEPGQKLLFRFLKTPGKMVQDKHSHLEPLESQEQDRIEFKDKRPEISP
Procedure, shortened: as §1

ETV3 = molecular target: T11, ETV3 (Homo sapiens, UniProt P41162-2 1-143)
T11 sequence: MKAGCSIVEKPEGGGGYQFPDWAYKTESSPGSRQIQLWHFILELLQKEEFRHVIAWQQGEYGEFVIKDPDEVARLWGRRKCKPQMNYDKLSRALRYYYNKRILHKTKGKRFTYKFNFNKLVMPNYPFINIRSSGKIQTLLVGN
Procedure, shortened: as §1

ETV6 = ETV6 (Homo sapiens, UniProt P41212 1-452)
Procedure, shortened: as §1

ELF5 = molecular target: T12, ELF5 (Homo sapiens, UniProt Q9UKW6-2 1-255)
T12 sequence: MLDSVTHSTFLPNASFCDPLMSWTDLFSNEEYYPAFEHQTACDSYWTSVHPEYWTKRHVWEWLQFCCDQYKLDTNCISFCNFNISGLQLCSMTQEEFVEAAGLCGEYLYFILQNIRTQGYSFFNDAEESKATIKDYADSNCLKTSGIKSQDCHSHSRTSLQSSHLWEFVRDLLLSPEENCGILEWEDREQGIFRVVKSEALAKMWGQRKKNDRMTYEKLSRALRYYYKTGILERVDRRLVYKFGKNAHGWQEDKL
Procedure, shortened: as §1

Sequence of ETV6 (P41212 whole entry): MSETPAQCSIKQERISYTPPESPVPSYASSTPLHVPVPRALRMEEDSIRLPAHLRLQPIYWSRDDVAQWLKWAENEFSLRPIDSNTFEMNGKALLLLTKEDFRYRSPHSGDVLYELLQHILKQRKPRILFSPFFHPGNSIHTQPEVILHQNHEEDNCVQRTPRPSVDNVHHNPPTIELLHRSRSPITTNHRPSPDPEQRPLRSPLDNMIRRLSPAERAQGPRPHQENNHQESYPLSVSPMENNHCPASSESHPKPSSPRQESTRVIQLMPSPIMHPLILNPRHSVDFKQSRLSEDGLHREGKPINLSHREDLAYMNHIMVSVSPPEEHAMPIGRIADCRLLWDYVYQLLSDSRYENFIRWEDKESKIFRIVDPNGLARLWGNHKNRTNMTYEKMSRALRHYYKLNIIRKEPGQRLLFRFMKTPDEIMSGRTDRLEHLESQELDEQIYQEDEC
Sequence of ETV5 (P41161 whole entry): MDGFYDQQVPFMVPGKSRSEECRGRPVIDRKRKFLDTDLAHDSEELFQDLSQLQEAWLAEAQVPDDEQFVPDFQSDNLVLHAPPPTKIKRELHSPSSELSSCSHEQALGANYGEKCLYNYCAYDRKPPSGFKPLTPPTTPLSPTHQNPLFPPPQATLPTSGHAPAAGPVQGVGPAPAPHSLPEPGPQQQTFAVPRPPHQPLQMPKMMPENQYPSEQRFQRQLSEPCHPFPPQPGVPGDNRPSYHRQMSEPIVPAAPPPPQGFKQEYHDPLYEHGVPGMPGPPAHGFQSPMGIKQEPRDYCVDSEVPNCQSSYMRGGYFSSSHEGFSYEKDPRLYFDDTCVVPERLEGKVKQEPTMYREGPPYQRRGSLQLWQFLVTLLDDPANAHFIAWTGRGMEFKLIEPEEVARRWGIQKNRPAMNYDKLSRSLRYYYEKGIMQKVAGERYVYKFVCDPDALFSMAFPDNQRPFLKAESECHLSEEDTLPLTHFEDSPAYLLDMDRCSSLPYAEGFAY
Sequence of ELF4 (Q99607 whole entry): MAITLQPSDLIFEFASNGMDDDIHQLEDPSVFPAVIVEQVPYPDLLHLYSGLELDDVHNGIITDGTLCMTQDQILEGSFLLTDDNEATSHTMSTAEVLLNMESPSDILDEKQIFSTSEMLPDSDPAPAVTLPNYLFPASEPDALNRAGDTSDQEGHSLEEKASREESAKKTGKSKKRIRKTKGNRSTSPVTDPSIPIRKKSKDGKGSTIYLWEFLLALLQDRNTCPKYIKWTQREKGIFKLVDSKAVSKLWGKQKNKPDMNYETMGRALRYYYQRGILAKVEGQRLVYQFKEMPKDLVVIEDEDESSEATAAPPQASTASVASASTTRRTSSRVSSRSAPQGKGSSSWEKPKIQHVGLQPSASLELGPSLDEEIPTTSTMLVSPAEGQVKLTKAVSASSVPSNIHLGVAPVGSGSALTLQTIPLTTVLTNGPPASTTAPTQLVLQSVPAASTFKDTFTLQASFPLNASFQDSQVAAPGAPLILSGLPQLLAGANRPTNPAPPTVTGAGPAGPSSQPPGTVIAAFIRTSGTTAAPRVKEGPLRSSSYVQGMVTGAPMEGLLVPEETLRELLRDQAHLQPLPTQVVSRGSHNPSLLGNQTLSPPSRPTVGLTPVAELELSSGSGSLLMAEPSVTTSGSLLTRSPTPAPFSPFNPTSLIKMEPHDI
Sequence of ETV1 (P50549 whole entry): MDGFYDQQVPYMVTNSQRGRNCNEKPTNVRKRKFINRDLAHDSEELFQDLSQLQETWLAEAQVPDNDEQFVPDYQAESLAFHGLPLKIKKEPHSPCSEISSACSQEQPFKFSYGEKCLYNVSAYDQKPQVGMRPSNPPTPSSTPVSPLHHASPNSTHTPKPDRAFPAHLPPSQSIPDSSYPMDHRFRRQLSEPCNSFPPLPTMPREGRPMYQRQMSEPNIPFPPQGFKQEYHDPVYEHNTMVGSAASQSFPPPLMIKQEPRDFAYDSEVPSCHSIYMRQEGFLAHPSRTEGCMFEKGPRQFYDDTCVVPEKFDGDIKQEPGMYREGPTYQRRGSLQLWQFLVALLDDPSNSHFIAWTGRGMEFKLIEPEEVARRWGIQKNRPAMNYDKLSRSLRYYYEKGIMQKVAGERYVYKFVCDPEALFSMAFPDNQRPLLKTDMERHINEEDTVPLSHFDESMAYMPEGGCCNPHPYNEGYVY

Sequence | binding signal (FEV) | binding signal (ETV5) | binding signal (SPIC) | binding signal (ELF4) | binding signal (ELK4) | binding signal (ETV2) | binding signal (ELF3) | binding signal (ETV1) | binding signal (ERF) | binding signal (ETV3L) | binding signal (ETS2) | binding signal (SPDEF) | binding signal (ETV7) | binding signal (ETV3) | binding signal (ETV6) | binding signal (ELF5)
GCACGC | 1.08 fold enrichment (6-mer frequency, TF over GST control) | 1.04 fold enrichment (6-mer frequency, TF over GST control) | 1.06 fold enrichment (6-mer frequency, TF over GST control) | 1.11 fold enrichment (6-mer frequency, TF over GST control) | 1.05 fold enrichment (6-mer frequency, TF over GST control) | 1.18 fold enrichment (6-mer frequency, TF over GST control) | 1.13 fold enrichment (6-mer frequency, TF over GST control) | 1.16 fold enrichment (6-mer frequency, TF over GST control) | 1.09 fold enrichment (6-mer frequency, TF over GST control) | 1.07 fold enrichment (6-mer frequency, TF over GST control) | 1 fold enrichment (6-mer frequency, TF over GST control) | 1.04 fold enrichment (6-mer frequency, TF over GST control) | 1.07 fold enrichment (6-mer frequency, TF over GST control) | 1.14 fold enrichment (6-mer frequency, TF over GST control) | 1.07 fold enrichment (6-mer frequency, TF over GST control) | 
CGCTTG | 1.08 fold enrichment (6-mer frequency, TF over GST control) | 1.06 fold enrichment (6-mer frequency, TF over GST control) | 1.16 fold enrichment (6-mer frequency, TF over GST control) | 1.01 fold enrichment (6-mer frequency, TF over GST control) | 1 fold enrichment (6-mer frequency, TF over GST control) | 1.07 fold enrichment (6-mer frequency, TF over GST control) | 1.2 fold enrichment (6-mer frequency, TF over GST control) | 1.15 fold enrichment (6-mer frequency, TF over GST control) | 1.06 fold enrichment (6-mer frequency, TF over GST control) | 1.01 fold enrichment (6-mer frequency, TF over GST control) | 1.22 fold enrichment (6-mer frequency, TF over GST control) | 1.09 fold enrichment (6-mer frequency, TF over GST control) | 1.01 fold enrichment (6-mer frequency, TF over GST control) | 1.06 fold enrichment (6-mer frequency, TF over GST control) | 1.11 fold enrichment (6-mer frequency, TF over GST control) | 
GTAACA | 1.14 fold enrichment (6-mer frequency, TF over GST control) | 1.08 fold enrichment (6-mer frequency, TF over GST control) | 1.12 fold enrichment (6-mer frequency, TF over GST control) | 1.14 fold enrichment (6-mer frequency, TF over GST control) | 1.12 fold enrichment (6-mer frequency, TF over GST control) | 1.03 fold enrichment (6-mer frequency, TF over GST control) | 1.27 fold enrichment (6-mer frequency, TF over GST control) | 1.14 fold enrichment (6-mer frequency, TF over GST control) | 1.1 fold enrichment (6-mer frequency, TF over GST control) | 1.07 fold enrichment (6-mer frequency, TF over GST control) | 1.08 fold enrichment (6-mer frequency, TF over GST control) | 1.14 fold enrichment (6-mer frequency, TF over GST control) | 1.08 fold enrichment (6-mer frequency, TF over GST control) | 1.15 fold enrichment (6-mer frequency, TF over GST control) | 1.09 fold enrichment (6-mer frequency, TF over GST control) | 1.1 fold enrichment (6-mer frequency, TF over GST control)
